The values that follow come from PubChem BioAssay (EPA / NIEHS).

Read-out in test [1]: urokinase plasminogen activator (uPA), PLAU (gene 5328)
The test can be described thus: BSK_KF3CT_uPA: BioMAP Diversity Plus: KF3CT Assay for urokinase plasminogen activator (uPA) Biomarker Activity (AID 2283075). Particulars: primary human keratinocytes with fibroblasts; actives raise or lower the signal. The method in brief:
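Values derive from bidirectional fitting against DMSO controls. Keratinocyte/foreskin fibroblast co-cultures received chemical; 24 h later uPA was detected by ELISA, with SRB total-protein staining in parallel wells for overt cytotoxicity.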

Read-out in test [2]: CD40, CD40 (gene 958)
The experiment in a line: BSK_LPS_CD40: BioMAP Diversity Plus: LPS Assay for CD40 Biomarker Activity (AID 2283076). The following applies: primary human HUVEC with PBMC; actives raise or lower the signal. The method in brief: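 HUVEC plus PBMC co-culture stimulated with LPS; CD40 quantified by ELISA 24 h after compound dosing. Fitting was bidirectional relative to DMSO. SRB staining of parallel cultures flagged overt cytotoxicity.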

Read-out in test [3]: E-selectin (Homo sapiens) (UniProt P16581)
The experiment in a line: BSK_LPS_Eselectin: BioMAP Diversity Plus: LPS Assay for Eselectin Biomarker Activity (AID 2283077). The following applies: primary human HUVEC with PBMC; actives raise or lower the signal. The method in brief:
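Human umbilical vein endothelial cells co-cultured with PBMC under LPS stimulation; cell-surface E-selectin measured by ELISA 24 h after dosing. Change in either direction versus DMSO, with SRB total-protein staining in parallel cultures for cytotoxicity.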

A short description of test [4]: BSK_LPS_SRB: Viability Assessment in the BioMAP Diversity Plus: LPS Assay (AID 2283079).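 Note: total protein by sulforhodamine B absorbance as a cytotoxicity measure; measured one day after compound addition; fitted in both directions against DMSO so loss or gain of signal counts.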 The following applies: primary human HUVEC with PBMC. The essentials:
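Co-culture of human umbilical vein endothelial cells and PBMC, read 24 h after dosing. Total protein by 0.1% SRB staining after 10% TCA fixation, absorbance at 560 nm; bidirectional fit against DMSO.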

Read-out in test [5]: Interleukin-1 alpha (IL1a), IL1A (gene 3552)
The experiment in a line: BSK_LPS_IL1a: BioMAP Diversity Plus: LPS Assay for Interleukin-1 alpha (IL1a) Biomarker Activity (AID 2283080). The following applies: primary human HUVEC with PBMC; actives raise or lower the signal. The method in brief:
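Human umbilical vein endothelial cells co-cultured with PBMC and stimulated with LPS; IL-1a measured by ELISA 24 h after dosing. Bidirectional fitting against DMSO; cytotoxicity checked by SRB staining in parallel cultures.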

Read-out in test [6]: Monocyte Chemoattractant Protein-1 (MCP1), CCL2 (gene 6347)
The test can be described thus: BSK_LPS_MCP1: BioMAP Diversity Plus: LPS Assay for Monocyte Chemoattractant Protein-1 (MCP1) Biomarker Activity (AID 2283081).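 For AC50: secreted MCP-1 protein quantified by ELISA in culture supernatant.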 The following applies: primary human HUVEC with PBMC; actives raise or lower the signal. The method in brief: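 Human umbilical vein endothelial cells co-cultured with PBMC, LPS-stimulated; secreted MCP-1 measured by ELISA 24 h after compound addition. Bidirectional curve fitting against DMSO baseline; SRB total-protein staining in parallel cultures for cytotoxicity.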

A short description of test [7]: BSK_LPS_PGE2: BioMAP Diversity Plus: LPS Assay for Prostaglandin E2 (PGE2) Biomarker Activity (AID 2283082).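 For AC50: secreted prostaglandin E2 measured by ELISA in LPS-stimulated co-culture.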 Particulars: primary human HUVEC with PBMC; actives raise or lower the signal. The method in brief:
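ELISA read-out of PGE2 from human umbilical vein endothelial cells co-cultured with peripheral blood mononuclear cells under LPS, 24 h post-dose. Gain or loss of signal scored relative to DMSO baseline.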

Read-out in test [8]: Macrophage colony-stimulating factor (MCSF), CSF1 (gene 1435)
The test can be described thus: BSK_LPS_MCSF: BioMAP Diversity Plus: LPS Assay for Macrophage colony-stimulating factor (MCSF) Biomarker Activity (AID 2283083). Particulars: primary human HUVEC with PBMC; actives raise or lower the signal. The essentials: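 HUVEC–PBMC co-culture, M-CSF measured by ELISA 24 h after chemical dosing. Fitted in both directions relative to DMSO as negative control; overt cytotoxicity assessed by SRB total-protein staining in parallel cultures.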

Read-out in test [9]: Tissue Factor, F3 (gene 2152)
The experiment in a line: BSK_LPS_TissueFactor: BioMAP Diversity Plus: LPS Assay for Tissue Factor Biomarker Activity (AID 2283084). Particulars: primary human HUVEC with PBMC; actives raise or lower the signal. The method in brief: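 Human umbilical vein endothelial cells co-cultured with PBMC were dosed with compound. Cell-surface CD142 was measured by ELISA 24 h later. Activity was fitted bidirectionally against DMSO, with SRB total-protein staining in parallel cultures for cytotoxicity.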

Read-out in test [10]: Tumor necrosis factor (Homo sapiens) (UniProt P01375)
The test can be described thus: BSK_LPS_TNFa: BioMAP Diversity Plus: LPS Assay for Tumour Necrosis Factor alpha (TNFa) Biomarker Activity (AID 2283085).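 For AC50: TNFa protein level quantified by ELISA in the co-culture.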 Particulars: primary human HUVEC with PBMC; actives raise or lower the signal. The method in brief: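 HUVEC/PBMC co-culture, LPS-stimulated; 24 h post-dose; TNFa by ELISA; gain or loss of signal fitted bidirectionally vs DMSO baseline.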

Read-out in test [11]: Vascular cell adhesion molecule 1 (VCAM1), VCAM1 (gene 7412)
The test can be described thus: BSK_LPS_VCAM1: BioMAP Diversity Plus: LPS Assay for Vascular cell adhesion molecule 1 (VCAM1) Biomarker Activity (AID 2283086). The following applies: primary human HUVEC with PBMC; actives raise or lower the signal. The essentials: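 ELISA read-out of VCAM-1 at 24 h post-dosing in an LPS-driven HUVEC/PBMC primary human co-culture; gain or loss of signal fitted bidirectionally against DMSO baseline. Cytotoxicity tracked in parallel cultures by SRB total-protein staining.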

Read-out in a further test: CD38, CD38 (gene 952)
The test can be described thus: BSK_SAg_CD38: BioMAP Diversity Plus: SAg Assay for CD38 Biomarker Activity (AID 2283087). Particulars: primary human HUVEC with PBMC; actives raise or lower the signal. The essentials:
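Measures CD38 on a human endothelial/PBMC co-culture driven by SEB and TSST-1, 24 h after compound exposure, using ELISA with fluorescence detection; DMSO defines baseline for bidirectional curve fitting.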

Read-out in test [12]: CD40, CD40 (gene 958)
The experiment in a line: BSK_SAg_CD40: BioMAP Diversity Plus: SAg Assay for CD40 Biomarker Activity (AID 2283088). Particulars: primary human HUVEC with PBMC; actives raise or lower the signal. The method in brief: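 HUVEC plus PBMC co-culture, superantigen-activated, with CD40 read by ELISA 24 h after dosing. Curves fitted in both directions against DMSO. Overt cytotoxicity checked by parallel SRB total-protein staining.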

Read-out in a further test: CD69, CD69 (gene 969)
The test can be described thus: BSK_SAg_CD69: BioMAP Diversity Plus: SAg Assay for CD69 Biomarker Activity (AID 2283089).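 For AC50: cell surface CD69 protein quantified by ELISA with fluorescence detection.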 Particulars: primary human HUVEC with PBMC; actives raise or lower the signal. The essentials:
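Values derive from bidirectional fitting relative to DMSO vehicle. Cells: umbilical vein endothelium plus peripheral blood mononuclear cells, treated 24 h before fluorescent ELISA for CD69.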

Read-out in test [13]: Monocyte Chemoattractant Protein-1 (MCP1), CCL2 (gene 6347)
The experiment in a line: BSK_SAg_MCP1: BioMAP Diversity Plus: SAg Assay for Monocyte Chemoattractant Protein-1 (MCP1) Biomarker Activity (AID 2283090). The following applies: primary human HUVEC with PBMC; actives raise or lower the signal. The method in brief: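 Values derive from bidirectional fitting of ELISA-measured MCP1 against DMSO controls. Readings were taken 24 h after dosing human vascular endothelial cells co-cultured with peripheral blood mononuclear cells under superantigen stimulation.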

Read-out in test [14]: E-selectin (Homo sapiens) (UniProt P16581)
The experiment in a line: BSK_SAg_Eselectin: BioMAP Diversity Plus: SAg Assay for Eselectin Biomarker Activity (AID 2283091). Particulars: primary human HUVEC with PBMC; actives raise or lower the signal. The essentials: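 Human umbilical vein endothelial cells co-cultured with peripheral blood mononuclear cells, SAg system. E-selectin is measured by ELISA 24 h after dosing and fitted bidirectionally against DMSO. Cytotoxicity is checked by SRB staining of parallel cultures.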

Read-out in test [15]: Monokine induced gamma interferon (MIG), CXCL9 (gene 4283)
The experiment in a line: BSK_SAg_MIG: BioMAP Diversity Plus: SAg Assay for Monokine induced gamma interferon (MIG) Biomarker Activity (AID 2283092). The following applies: primary human HUVEC with PBMC; actives raise or lower the signal. The method in brief: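 Values reflect bidirectional fitting of ELISA-measured MIG against DMSO vehicle, taken 24 h after dosing of a co-culture of human umbilical vein endothelial cells and peripheral blood mononuclear cells.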

Read-out in test [16]: Interleukin-8 (IL8), CXCL8 (gene 3576)
The test can be described thus: BSK_SAg_IL8: BioMAP Diversity Plus: SAg Assay for Interleukin-8 (IL8) Biomarker Activity (AID 2283094). Particulars: primary human HUVEC with PBMC; actives raise or lower the signal. The method in brief:
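HUVEC/PBMC co-culture, 24 h post-dose; IL-8 by ELISA. Gain or loss of signal fitted bidirectionally vs DMSO baseline.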

The structures appear in SMILES notation. Calls of active or inactive are those of the source. Rule for the calls: active = hit-call score of the fitted dose curve at least 0.9, where 1 is the maximum; inactive = score below 0.9.

E-selectin (Homo sapiens), sequence (P16581 whole entry, looked up): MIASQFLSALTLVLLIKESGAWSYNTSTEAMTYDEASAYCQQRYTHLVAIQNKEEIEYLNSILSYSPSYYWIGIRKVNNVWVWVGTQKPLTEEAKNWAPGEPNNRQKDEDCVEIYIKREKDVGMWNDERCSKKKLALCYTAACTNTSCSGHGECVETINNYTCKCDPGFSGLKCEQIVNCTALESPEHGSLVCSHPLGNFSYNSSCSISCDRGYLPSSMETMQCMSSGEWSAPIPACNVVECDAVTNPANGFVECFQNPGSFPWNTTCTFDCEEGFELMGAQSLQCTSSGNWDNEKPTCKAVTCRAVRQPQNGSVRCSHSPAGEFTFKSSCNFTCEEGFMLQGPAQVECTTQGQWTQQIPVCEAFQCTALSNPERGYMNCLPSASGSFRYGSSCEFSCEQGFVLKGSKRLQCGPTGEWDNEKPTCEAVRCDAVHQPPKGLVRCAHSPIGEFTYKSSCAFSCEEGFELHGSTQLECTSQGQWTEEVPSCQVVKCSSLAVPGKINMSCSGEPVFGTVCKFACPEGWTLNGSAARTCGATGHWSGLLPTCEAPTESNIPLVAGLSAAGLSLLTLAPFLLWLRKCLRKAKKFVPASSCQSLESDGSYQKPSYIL
Tumor necrosis factor (Homo sapiens), sequence (P01375 whole entry, looked up): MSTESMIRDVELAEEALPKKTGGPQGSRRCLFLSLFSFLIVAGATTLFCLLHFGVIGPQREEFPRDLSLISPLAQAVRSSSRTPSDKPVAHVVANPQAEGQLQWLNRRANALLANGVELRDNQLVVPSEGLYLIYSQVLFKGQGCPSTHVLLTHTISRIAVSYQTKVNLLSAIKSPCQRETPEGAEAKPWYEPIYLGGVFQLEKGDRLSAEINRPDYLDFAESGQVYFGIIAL

Regarding `O=C(Oc1ccccc1)c1cccc(C(=O)Oc2ccccc2)c1`, the outcome in [1] was “inactive”; with CD40, CD40 (gene 958) [2], “inactive”; in test [3], “inactive”; in test [4] it was “inactive”; in [5] it was “inactive”; in test [6], “inactive”. Besides, the outcome in [7] is “inactive”; in [8], “inactive”; in test [9], “inactive”; in [10], “inactive”; in test [11] it was “inactive”; in the test with CD38, CD38 (gene 952) it was “inactive”. Further, the outcome was “inactive” in the test with CD40, CD40 (gene 958) [12]; “inactive” with CD69, CD69 (gene 969); “inactive” in test [13]; “inactive” in test [14]; “inactive” in [15]; “inactive” in test [16].
With `CCCCC(CC)CO` (stereo not drawn), the outcome in test [1] was “inactive”; in the test with CD40, CD40 (gene 958) [2] it was “inactive”; in test [3], “inactive”; in test [4] it was “inactive”; in [5] it was “inactive”; in [6], “inactive”. The outcome in test [7] is “inactive”; in test [8] it was “inactive”; in test [9], “inactive”; in test [10] it was “inactive”; in test [11], “inactive”; in the test with CD38, CD38 (gene 952) it was “inactive”. Also, the outcome is “inactive” with CD40, CD40 (gene 958) [12]; “inactive” with CD69, CD69 (gene 969); “inactive” in [13]; “inactive” in test [14]; “inactive” in test [15]; “inactive” in test [16].
One may read the AC50 as the concentration giving half of the maximal activity seen. On to `CN(C)CCCN1c2ccccc2Sc2ccc(Cl)cc21`, for which the concentration at half-maximal activity (AC50) is 30.3 µM (active) in [1]; 25.3 µM (active) with CD40, CD40 (gene 958) [2]; 24.9 µM (active) in test [4]; 26 µM (active) in test [6]; 30.1 µM (active) in [8]; 27.8 µM (active) in test [10]. The concentration at half-maximal activity (AC50) in test [11] is 29.9 µM (active); with CD38, CD38 (gene 952), 28.8 µM (active); in the test with CD40, CD40 (gene 958) [12] it was 29.5 µM (active); with CD69, CD69 (gene 969), 28.6 µM (active); in [14], 27.7 µM (active). Also, the result in [3] and in [7] was inactive.
In the case of `N[C@@H](Cc1c[nH]c2ccccc12)C(=O)O`, the outcome in test [1] is “inactive”; in the test with CD40, CD40 (gene 958) [2] it was “inactive”; in test [3], “inactive”; in [4], “inactive”; in test [5], “inactive”; in [6] it was “inactive”. The outcome in [7] is “inactive”; in test [8], “inactive”; in [10], “inactive”; in test [11], “inactive”; in the test with CD38, CD38 (gene 952) it was “inactive”; with CD40, CD40 (gene 958) [12] it was “inactive”. The outcome with CD69, CD69 (gene 969) was “inactive”; in [13], “inactive”; in test [14], “inactive”; in test [15], “inactive”; in [16], “inactive”.
As for `Oc1ccccc1O`, the AC50 in test [1] was 20 µM (active); in the test with CD40, CD40 (gene 958) [2], 7.33 µM (active); in [4], 7.37 µM (active); in test [7] it was 14.4 µM (active); in test [8], 3.92 µM (active); in test [11] it was 2.79 µM (active). Besides, the concentration at half-maximal activity (AC50) was 4.21 µM (active) with CD40, CD40 (gene 958) [12] and 5.69 µM (active) with CD69, CD69 (gene 969). Besides, the outcome is “inactive” in test [3]; “inactive” in test [5]; “inactive” in [6]; “inactive” in test [10]; “inactive” in the test with CD38, CD38 (gene 952); “inactive” in test [13]. Moreover, the result in test [14], in test [15] and in test [16] was inactive.
